From paper PMC7862700, “An all-to-all approach to the identification of sequence-specific readers for epigenetic DNA modifications on cytosine” come the findings set out here.

Test in all cases: DAPPL (digital affinity profiling via proximity ligation, sequencing); 10 mM Tris-HCl pH 7.5, 50 mM NaCl, 1 mM DTT, 4% glycerol, room temperature, 30 min; GST-TFs on glutathione beads, 16-mer random dsDNA library, 0.1% formaldehyde crosslink after washing; high values mean tight binding
The target in one experiment is T1, FLI1 (Homo sapiens, UniProt Q01543 1-452).
T1 sequence: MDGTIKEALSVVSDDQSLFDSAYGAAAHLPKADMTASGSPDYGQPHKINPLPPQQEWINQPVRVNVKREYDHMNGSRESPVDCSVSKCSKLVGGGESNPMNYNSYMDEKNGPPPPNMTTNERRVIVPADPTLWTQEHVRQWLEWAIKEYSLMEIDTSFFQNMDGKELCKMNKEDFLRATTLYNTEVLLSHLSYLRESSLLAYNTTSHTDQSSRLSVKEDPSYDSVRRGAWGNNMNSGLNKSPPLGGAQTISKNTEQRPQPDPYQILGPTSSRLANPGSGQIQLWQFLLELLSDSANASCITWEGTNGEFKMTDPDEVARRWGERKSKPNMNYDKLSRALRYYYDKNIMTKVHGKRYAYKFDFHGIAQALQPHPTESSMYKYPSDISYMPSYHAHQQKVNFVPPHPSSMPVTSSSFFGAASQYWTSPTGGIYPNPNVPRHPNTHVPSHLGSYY
The settings on record: protein: recombinant; tags: N-terminal GST; dsDNA, one strand shown. In short, it runs like this: (§1)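 In yeast, human transcription factors were expressed with a GST fusion, then pulled down on glutathione beads and given DNA barcodes. Pooled with a tag-only sample, they were exposed to 200 nmole of a 16-mer random double-stranded DNA library (Tris/NaCl/DTT/glycerol buffer, room temperature, 30 min), washed, crosslinked with 0.1% formaldehyde, proximity-ligated using BsaI/T4 ligase for 1 h at 37 °C, PCR-amplified and read on an Illumina NextSeq500. Each hexamer's frequency of reads for a factor, divided by the matching frequency for the tag-only sample, gives the binding signal.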

For the next experiment, the target named is T2, ELK1 (Homo sapiens, UniProt P19419 1-428).
T2 sequence: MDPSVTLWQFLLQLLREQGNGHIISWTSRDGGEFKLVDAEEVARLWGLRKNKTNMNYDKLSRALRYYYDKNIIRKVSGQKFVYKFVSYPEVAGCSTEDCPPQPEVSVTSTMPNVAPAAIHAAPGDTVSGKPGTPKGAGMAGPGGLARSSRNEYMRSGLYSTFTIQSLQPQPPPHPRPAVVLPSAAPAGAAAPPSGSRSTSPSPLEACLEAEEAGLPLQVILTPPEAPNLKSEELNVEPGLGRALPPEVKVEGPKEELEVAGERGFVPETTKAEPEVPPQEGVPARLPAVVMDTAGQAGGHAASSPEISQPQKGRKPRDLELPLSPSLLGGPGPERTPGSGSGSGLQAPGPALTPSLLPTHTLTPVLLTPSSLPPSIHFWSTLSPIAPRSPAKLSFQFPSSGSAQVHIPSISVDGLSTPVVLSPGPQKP
Conditions: protein: recombinant; tags: N-terminal GST; dsDNA, one strand shown. In short, it runs like this:
as §1

In the next experiment the target is T3, GABPA (Homo sapiens, UniProt Q06546 1-454).
T3 sequence: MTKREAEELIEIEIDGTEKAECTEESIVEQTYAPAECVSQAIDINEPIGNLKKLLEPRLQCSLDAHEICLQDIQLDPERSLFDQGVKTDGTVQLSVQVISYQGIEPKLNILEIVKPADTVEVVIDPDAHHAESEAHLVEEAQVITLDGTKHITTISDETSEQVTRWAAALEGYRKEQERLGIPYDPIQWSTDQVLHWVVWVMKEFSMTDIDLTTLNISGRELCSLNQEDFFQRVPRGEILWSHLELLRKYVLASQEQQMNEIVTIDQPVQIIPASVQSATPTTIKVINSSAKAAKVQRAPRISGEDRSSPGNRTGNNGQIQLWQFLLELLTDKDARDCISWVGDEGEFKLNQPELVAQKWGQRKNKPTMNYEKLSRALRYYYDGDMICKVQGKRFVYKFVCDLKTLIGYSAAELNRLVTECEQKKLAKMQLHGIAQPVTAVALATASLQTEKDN
Conditions: protein: recombinant; tags: N-terminal GST; dsDNA, one strand shown. In short, it runs like this:
as §1

In a further experiment the target is T4, ERG (Homo sapiens, UniProt P11308 1-479).
T4 sequence: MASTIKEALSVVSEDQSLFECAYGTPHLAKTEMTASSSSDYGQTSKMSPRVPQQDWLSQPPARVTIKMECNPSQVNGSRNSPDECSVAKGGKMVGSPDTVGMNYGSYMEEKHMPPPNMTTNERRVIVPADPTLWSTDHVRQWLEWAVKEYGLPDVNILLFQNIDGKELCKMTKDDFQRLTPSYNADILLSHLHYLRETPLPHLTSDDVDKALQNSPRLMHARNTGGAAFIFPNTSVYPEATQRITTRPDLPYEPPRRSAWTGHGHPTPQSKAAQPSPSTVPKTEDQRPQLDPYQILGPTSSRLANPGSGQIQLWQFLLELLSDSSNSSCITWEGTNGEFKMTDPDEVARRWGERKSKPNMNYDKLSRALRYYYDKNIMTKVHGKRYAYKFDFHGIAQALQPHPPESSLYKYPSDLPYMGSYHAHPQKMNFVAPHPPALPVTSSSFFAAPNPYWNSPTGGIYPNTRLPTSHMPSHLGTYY
Conditions: protein: recombinant; tags: N-terminal GST; dsDNA, one strand shown. The procedure, abridged: as §1

For a further experiment, the target named is ELF1 (Homo sapiens, UniProt P32519 1-619). The settings on record: protein: recombinant; tags: N-terminal GST; dsDNA, one strand shown. In short, it runs like this: as §1
The target in a further experiment is T5, EHF (Homo sapiens, UniProt Q9NZC4 1-300).
T5 sequence: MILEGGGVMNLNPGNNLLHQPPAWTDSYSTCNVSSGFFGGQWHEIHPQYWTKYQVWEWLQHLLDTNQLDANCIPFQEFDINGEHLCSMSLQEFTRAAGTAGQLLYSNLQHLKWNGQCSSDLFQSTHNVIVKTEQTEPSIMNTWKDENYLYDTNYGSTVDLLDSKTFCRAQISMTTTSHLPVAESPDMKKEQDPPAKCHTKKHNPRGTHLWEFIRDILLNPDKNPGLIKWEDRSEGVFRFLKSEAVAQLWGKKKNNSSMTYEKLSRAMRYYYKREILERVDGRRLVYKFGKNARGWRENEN
The settings on record: protein: recombinant; tags: N-terminal GST; dsDNA, one strand shown. In short, it runs like this:
as §1

In another experiment the target is SPI1 (Homo sapiens, UniProt P17947 1-270). Conditions: protein: recombinant; tags: N-terminal GST; dsDNA, one strand shown. The procedure, abridged: as §1
In a further experiment the target is SPIB (Homo sapiens, UniProt Q01892 1-262). Conditions: protein: recombinant; tags: N-terminal GST; dsDNA, one strand shown. The procedure, abridged:
as §1

In the next experiment the target is T6, ELK3 (Homo sapiens, UniProt P41970 1-407).
T6 sequence: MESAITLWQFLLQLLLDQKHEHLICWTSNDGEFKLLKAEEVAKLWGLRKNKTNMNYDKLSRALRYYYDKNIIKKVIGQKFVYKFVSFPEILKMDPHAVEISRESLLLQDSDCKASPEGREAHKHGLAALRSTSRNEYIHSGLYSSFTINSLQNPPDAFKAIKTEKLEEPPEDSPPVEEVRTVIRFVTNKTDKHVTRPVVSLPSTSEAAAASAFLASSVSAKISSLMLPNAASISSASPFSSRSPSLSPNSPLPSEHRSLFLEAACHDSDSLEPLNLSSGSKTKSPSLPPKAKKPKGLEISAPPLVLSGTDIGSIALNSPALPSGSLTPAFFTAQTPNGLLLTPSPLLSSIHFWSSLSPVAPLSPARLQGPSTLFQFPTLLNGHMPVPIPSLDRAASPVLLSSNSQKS
The settings on record: protein: recombinant; tags: N-terminal GST; dsDNA, one strand shown. The procedure, abridged:
as §1

The target in a further experiment is T7, FEV (Homo sapiens, UniProt Q99581 1-238).
T7 sequence: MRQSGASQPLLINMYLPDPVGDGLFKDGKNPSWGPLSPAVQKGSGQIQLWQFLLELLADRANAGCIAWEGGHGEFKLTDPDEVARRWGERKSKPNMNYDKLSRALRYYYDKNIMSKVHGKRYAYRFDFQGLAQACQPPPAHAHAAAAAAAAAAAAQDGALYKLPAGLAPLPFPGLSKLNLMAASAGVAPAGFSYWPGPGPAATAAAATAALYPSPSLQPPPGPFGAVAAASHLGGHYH
Conditions: protein: recombinant; tags: N-terminal GST; dsDNA, one strand shown. The procedure, abridged: as §1

The target of the next experiment is ETV5 (Homo sapiens, UniProt P41161 1-510). Conditions: protein: recombinant; tags: N-terminal GST; dsDNA, one strand shown. The procedure, abridged:
as §1

The target in the next experiment is HSF1 (Homo sapiens, UniProt Q00613 1-529). Conditions: protein: recombinant; tags: N-terminal GST; chain copies: 3; dsDNA, one strand shown. In short, it runs like this:
as §1

The target of the next experiment is T8, SPIC (Homo sapiens, UniProt Q8N5J4 1-248).
T8 sequence: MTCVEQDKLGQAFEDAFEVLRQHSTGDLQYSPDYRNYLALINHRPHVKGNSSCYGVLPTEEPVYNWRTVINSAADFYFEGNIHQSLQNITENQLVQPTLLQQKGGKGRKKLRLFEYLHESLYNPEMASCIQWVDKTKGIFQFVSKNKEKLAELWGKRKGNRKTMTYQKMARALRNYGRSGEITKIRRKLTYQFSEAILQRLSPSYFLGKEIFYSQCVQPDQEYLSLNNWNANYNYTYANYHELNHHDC
Conditions: protein: recombinant; tags: N-terminal GST; dsDNA, one strand shown. The procedure, abridged: as §1

The next experiment addresses ELF4 (Homo sapiens, UniProt Q99607 1-663). Conditions: protein: recombinant; tags: N-terminal GST; dsDNA, one strand shown. In short, it runs like this:
as §1

The next experiment addresses T9, ELK4 (Homo sapiens, UniProt P28324-2 1-405).
T9 sequence: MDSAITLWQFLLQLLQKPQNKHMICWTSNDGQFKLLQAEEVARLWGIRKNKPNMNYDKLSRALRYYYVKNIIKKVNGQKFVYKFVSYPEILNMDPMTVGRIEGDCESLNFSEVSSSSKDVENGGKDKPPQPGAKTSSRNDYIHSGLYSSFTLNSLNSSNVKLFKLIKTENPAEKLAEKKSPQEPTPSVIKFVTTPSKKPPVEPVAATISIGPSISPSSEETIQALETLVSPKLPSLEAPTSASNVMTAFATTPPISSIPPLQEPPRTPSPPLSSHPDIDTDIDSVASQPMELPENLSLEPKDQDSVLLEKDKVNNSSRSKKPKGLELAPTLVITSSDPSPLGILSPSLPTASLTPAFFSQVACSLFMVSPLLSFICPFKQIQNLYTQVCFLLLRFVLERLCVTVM
Conditions: protein: recombinant; tags: N-terminal GST; dsDNA, one strand shown. In short, it runs like this:
as §1

In the next experiment the target is T10, ETV2 (Homo sapiens, UniProt O00321 1-342).
T10 sequence: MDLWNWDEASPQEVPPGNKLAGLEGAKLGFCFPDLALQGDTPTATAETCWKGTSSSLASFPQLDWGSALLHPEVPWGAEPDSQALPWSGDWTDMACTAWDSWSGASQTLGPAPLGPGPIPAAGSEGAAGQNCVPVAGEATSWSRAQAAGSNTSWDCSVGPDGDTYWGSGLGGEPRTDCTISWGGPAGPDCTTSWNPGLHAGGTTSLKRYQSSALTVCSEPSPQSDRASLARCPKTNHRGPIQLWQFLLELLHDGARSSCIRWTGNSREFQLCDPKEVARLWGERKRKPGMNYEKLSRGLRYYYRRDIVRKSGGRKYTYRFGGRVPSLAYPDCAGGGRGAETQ
Conditions: protein: recombinant; tags: N-terminal GST; dsDNA, one strand shown. The procedure, abridged: as §1

The next experiment has as its target T11, ELF3 (Homo sapiens, UniProt P78545 1-371).
T11 sequence: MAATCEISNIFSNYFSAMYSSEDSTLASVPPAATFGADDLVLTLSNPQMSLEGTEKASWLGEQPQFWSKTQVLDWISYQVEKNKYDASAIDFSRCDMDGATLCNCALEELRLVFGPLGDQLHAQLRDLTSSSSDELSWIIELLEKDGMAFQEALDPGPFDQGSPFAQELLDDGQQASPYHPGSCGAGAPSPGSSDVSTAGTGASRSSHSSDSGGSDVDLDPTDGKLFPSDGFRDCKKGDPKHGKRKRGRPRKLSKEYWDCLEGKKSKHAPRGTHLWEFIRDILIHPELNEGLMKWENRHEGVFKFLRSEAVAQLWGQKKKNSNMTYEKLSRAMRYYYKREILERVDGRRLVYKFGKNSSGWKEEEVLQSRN
Conditions: protein: recombinant; tags: N-terminal GST; dsDNA, one strand shown. In short, it runs like this: as §1

The target of the next experiment is CRX (Homo sapiens, UniProt O43186 1-299). The settings on record: protein: recombinant; tags: N-terminal GST; dsDNA, one strand shown. In short, it runs like this:
as §1

The next experiment has as its target ETV1 (Homo sapiens, UniProt P50549 1-477). Conditions: protein: recombinant; tags: N-terminal GST; dsDNA, one strand shown. The procedure, abridged:
as §1

ETV5, sequence (P41161 whole entry): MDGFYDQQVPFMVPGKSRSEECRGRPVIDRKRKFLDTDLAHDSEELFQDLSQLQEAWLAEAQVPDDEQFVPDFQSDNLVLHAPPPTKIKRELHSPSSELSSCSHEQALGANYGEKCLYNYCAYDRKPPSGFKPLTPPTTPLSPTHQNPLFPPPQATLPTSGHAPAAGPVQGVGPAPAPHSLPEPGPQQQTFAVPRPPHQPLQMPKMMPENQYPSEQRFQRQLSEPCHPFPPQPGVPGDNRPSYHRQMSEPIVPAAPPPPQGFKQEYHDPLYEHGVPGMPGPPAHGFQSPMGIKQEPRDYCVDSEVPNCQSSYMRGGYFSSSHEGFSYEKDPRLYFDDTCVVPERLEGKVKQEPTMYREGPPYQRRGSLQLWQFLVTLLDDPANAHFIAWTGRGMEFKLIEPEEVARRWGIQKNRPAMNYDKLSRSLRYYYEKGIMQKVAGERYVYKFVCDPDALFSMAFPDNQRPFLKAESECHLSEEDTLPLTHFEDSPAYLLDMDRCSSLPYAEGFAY
ETV1, sequence (P50549 whole entry): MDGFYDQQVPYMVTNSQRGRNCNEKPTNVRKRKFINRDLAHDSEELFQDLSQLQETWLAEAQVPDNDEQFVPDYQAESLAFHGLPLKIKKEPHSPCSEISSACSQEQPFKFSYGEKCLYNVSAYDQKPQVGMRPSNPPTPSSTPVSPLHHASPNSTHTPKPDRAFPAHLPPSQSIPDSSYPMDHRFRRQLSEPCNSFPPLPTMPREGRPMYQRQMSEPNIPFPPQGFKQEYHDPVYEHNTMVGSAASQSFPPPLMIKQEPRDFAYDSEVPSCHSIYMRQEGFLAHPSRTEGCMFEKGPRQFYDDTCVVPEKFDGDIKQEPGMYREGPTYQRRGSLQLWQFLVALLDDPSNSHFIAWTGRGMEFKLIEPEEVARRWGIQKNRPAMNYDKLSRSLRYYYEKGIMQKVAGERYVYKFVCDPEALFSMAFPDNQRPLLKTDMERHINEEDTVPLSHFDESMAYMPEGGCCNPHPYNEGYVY
ELF1, sequence (P32519 whole entry): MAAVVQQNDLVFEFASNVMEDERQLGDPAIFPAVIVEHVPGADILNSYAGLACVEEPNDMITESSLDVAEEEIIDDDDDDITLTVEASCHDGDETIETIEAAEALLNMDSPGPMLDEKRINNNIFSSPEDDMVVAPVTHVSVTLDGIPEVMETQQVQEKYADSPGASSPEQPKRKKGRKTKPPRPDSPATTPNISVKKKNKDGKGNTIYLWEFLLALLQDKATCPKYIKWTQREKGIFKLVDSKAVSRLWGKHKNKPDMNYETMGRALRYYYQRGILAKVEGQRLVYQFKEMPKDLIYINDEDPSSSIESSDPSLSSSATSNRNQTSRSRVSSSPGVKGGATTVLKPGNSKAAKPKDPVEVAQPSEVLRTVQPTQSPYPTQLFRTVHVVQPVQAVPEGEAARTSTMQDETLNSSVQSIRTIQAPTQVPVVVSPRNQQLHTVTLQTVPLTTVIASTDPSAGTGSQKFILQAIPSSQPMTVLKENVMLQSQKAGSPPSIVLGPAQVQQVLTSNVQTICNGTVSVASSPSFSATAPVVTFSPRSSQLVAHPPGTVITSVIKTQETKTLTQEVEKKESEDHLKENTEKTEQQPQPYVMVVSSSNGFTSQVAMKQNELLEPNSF
SPIB, sequence (Q01892 whole entry): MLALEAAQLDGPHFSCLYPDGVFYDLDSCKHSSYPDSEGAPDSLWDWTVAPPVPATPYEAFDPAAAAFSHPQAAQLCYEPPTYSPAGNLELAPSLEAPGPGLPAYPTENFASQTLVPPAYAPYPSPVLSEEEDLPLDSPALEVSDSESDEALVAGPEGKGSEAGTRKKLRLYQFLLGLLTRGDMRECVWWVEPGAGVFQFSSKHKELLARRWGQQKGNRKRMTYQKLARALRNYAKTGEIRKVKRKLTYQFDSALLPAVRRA
HSF1, sequence (Q00613 whole entry): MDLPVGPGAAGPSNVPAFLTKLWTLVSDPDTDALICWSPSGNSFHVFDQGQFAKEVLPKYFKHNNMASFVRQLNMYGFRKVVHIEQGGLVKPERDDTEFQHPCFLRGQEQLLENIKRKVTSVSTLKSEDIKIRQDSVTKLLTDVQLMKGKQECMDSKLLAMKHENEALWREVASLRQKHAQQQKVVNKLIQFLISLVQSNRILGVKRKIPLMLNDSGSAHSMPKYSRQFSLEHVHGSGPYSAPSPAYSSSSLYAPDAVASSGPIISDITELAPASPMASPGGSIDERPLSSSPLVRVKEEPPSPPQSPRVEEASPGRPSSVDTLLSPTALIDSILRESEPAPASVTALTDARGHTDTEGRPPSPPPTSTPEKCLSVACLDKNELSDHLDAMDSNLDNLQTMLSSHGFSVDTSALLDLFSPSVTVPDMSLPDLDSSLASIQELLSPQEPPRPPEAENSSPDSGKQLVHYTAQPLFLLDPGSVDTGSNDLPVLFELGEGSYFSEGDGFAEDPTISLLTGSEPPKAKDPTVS
CRX, sequence (O43186 whole entry): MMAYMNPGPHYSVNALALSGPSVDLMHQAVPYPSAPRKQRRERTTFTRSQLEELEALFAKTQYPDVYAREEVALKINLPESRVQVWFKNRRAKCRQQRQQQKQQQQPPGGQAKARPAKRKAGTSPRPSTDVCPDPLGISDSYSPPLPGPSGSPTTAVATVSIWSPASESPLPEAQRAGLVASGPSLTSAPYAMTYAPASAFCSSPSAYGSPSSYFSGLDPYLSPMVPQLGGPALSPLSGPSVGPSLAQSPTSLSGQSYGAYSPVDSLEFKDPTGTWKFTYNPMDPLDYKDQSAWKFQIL
ELF4, sequence (Q99607 whole entry): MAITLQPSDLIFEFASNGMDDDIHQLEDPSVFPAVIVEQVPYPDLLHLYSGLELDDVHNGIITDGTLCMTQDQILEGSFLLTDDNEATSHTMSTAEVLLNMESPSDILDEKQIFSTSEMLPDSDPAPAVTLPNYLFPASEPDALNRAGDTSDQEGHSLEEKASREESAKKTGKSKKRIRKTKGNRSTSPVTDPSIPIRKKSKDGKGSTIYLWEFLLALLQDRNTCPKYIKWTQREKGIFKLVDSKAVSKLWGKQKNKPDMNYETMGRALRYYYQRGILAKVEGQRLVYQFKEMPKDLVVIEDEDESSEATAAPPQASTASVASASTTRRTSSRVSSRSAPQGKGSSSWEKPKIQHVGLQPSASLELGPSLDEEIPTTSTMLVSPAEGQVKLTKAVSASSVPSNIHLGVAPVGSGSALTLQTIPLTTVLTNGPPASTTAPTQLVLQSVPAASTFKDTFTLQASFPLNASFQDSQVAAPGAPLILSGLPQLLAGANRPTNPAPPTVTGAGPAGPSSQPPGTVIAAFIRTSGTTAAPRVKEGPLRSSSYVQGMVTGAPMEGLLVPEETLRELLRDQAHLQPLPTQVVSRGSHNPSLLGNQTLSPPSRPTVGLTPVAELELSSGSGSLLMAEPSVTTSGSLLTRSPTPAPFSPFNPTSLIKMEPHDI

In the case of CAACTA, the binding signal with FLI1 is 1.24 fold enrichment (6-mer frequency, TF over GST control); in the experiment with ELK1, 1.31 fold enrichment (6-mer frequency, TF over GST control); with GABPA, 1.37 fold enrichment (6-mer frequency, TF over GST control); in the experiment with ERG, 1.3 fold enrichment (6-mer frequency, TF over GST control); with ELF1, 1.38 fold enrichment (6-mer frequency, TF over GST control); with EHF, 1.27 fold enrichment (6-mer frequency, TF over GST control). Also, the binding signal with SPI1 is 1.28 fold enrichment (6-mer frequency, TF over GST control); in the experiment with SPIB it was 1.24 fold enrichment (6-mer frequency, TF over GST control); with ELK3, 1.25 fold enrichment (6-mer frequency, TF over GST control); with FEV, 1.27 fold enrichment (6-mer frequency, TF over GST control); with ETV5, 1.26 fold enrichment (6-mer frequency, TF over GST control); with HSF1, 1.2 fold enrichment (6-mer frequency, TF over GST control). Also, the binding signal with SPIC is 1.22 fold enrichment (6-mer frequency, TF over GST control); with ELF4 it was 1.31 fold enrichment (6-mer frequency, TF over GST control); with ELK4, 1.24 fold enrichment (6-mer frequency, TF over GST control); with ETV2, 1.18 fold enrichment (6-mer frequency, TF over GST control); with ELF3, 1.32 fold enrichment (6-mer frequency, TF over GST control); with CRX it was 1.24 fold enrichment (6-mer frequency, TF over GST control). Further, in the experiment with ETV1, the binding signal was 1.24 fold enrichment (6-mer frequency, TF over GST control).
